# From PubChem BioAssay (NCI)
# Compounds without any hit were thinned out: in the full panel of roughly 83,000, 20% have a hit.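 In brief: 96-well plates, 48 h treatment, single concentration, percent growth endpoint.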 Values without a mark were called inactive. Active and inactive are the calls of the source.
# Tested on: SW-620 colon
# Experiment: NCI-60 one-dose screen, 48 h (100 = growth as untreated, 0 = no growth, -100 = all killed)
# Details: 10 µM unless noted
# Method: Growth inhibition of the SW-620 human tumor cell line is measured as a screen for anti-cancer activity. Cells are grown in 96 well plates and exposed to the test compound for 48 hours. Compounds are tested at a single concentration, which is 10^-5 M for most compounds. The reported endpoint is percent growth (GI% or GIPRCNT), where numbers from 0 - 100% represent growth inhibition, and numbers from -100% - 0 represent cell death. For example, a value of 40 represents 60% growth inhibition. A value of 0 means no net growth occurred over the course of the experiment. A value of -40 indicates 40% of cells at the beginning of the experiment died by the end of the experiment. A value of -100 means all cells are dead at the end of the experiment.
# NCI-60 Human Tumor Cell Lines Screen was performed using the standard one-dose NCI protocol, which is described in more detail at https://dtp.cancer.gov/discovery_development/nci-60/default.htm.
# Compounds with GIPRCNT values below 10 were considered active. Activity score was based on GIPRCNT using the following formula: […]
# Score is 0 for GIPRCNT values of 100 or above, 50 for GIPRCNT values of 0, and 100 for GIPRCNT values of -100.
row,Structure (SMILES),growth
1,O=C(Nc1ccc(Oc2cccc(Cl)c2)c(Cl)c1)c1cccnc1,25.4%
2,COc1ccc(NC2=C(I)C(=O)c3ncccc3C2=O)cc1,-60.6% (active)
3,O=C(Nc1ccc(Oc2cccc(Cl)c2)c(Cl)c1)c1cnccn1,22.7%
4,O=S(=O)(NCCCNc1nccc(-c2c(-c3ccc(F)c(O)c3)nc3occn23)n1)c1ccc(Cl)cc1,97.8%
5,C=C(C)[C@@H]1CC[C@]2(C(=O)N3CCOCC3)CC[C@]3(C)[C@H](CC[C@@H]4[C@@]5(C)C/C(=C/c6ccncc6)C(=O)C(C)(C)[C@@H]5CC[C@]43C)[C@@H]12,50.3%
6,COc1ccc(OC)c(Nc2nnc(-c3ccc(O)c(OC)c3)o2)c1,78.6%
7,COc1ccc(F)cc1/C=C/C(=O)/C=C(/C=C/c1cc(F)ccc1OC)OB(F)F,14.1%
8,Cc1ccc2c(n1)C(=O)C(Br)=C(CC(C)C)C2=O,64%
9,O=C(OC(CO)C(=O)NC12CC3CC(CC(C3)C1)C2)c1ccc(Cl)cc1 (stereo not given),101%
10,CCOC(=O)c1c(NC(=O)c2cccc(C(F)(F)F)c2)sc2c(CN(C)C)c(O)ccc12,-6.39% (active)
11,CC/C=C\C[C@H](O)C/C=C1/C(=O)C=C[C@@H]1C/C=C\CCCC(=O)N(C)C,-42.4% (active)
12,CCCCCCCCCCCCCCCCOCCCOP(=O)(O)C1CCCN(O)C1=O (stereo not given),20.9%
13,Nc1n[nH]c2ccc([C@H]3[C@@H]4C5CCC(C5)[C@@H]4c4c(ccc5[nH]ncc45)N3S(=O)(=O)C3CC3)cc12 (stereo not given in full),21.9%
14,Cc1c2cnccc2c(C)c2c1c1cc(C#N)ccc1n2C,-0.262% (active)
15,Oc1c(Br)cc(Br)c2ccc(Cn3cc(-c4ccccc4C(F)(F)F)nn3)nc12,73.5%
16,CC(=O)/C(=C\c1c(-c2ccccc2)[nH]c2ccccc12)S(C)(=O)=O,13.7%
17,COc1cc2ncnc(Nc3ccc(F)c(Cl)c3)c2cc1OCC(=O)N1CCN(c2ccccc2)CC1,101%
18,CC(=O)N1N=C(c2ccc(C(F)(F)F)c(F)c2)CC1c1[nH]c(C)c(C(=O)NCC(F)(F)F)c1C (stereo not given),94.3%
19,COc1ccccc1NC(=O)N=Nc1c(O)[nH]c2ccccc12,84.4%
20,C=C1C(=O)O[C@H]2[C@H]1CC/C(COC(=O)/C=C\C(=O)NCc1ccc(Cn3c(=O)sn(CCI)c3=O)cc1)=C\CC[C@@]1(C)O[C@@H]21,8.21% (active)

row,Structure (SMILES),growth
1,COc1ccc(/C=C/C(=O)c2cc3c(N)c(C(=O)Nc4cccc5ccccc45)sc3nc2C)cc1,24.8%
2,COc1cccc(CNc2ccc3ncnc(Nc4ccc(F)c(Cl)c4)c3c2)c1,76.6%
3,CCCNC(=O)Nc1ccc2cc3ccc(NC(=O)NCCC)cc3nc2c1,92%
4,O=C1Nc2ccc(C(=O)O)cc2/C1=N/c1nnc(Sc2ccccc2)s1,103%
5,CCOC(=O)c1ccc(NC(=O)c2nc(-c3cc(OC)c(OC)c(OC)c3)n(-c3ccc(Cl)cc3)n2)cc1,105%
6,COC1=CC(c2ccc[nH]2)=N/C1=C\c1[nH]c(C)c(CC(=O)OCc2ccccc2)c1CCC(=O)OCc1ccccc1,-30.9% (active)
7,C#CCOc1cccc(Nc2ncnc3ccc(NC(=O)C=C)cc23)c1,55.9%
8,CCCCn1c(=O)[nH]c(N)c([C@@H]2c3c([nH]c(=O)n(CCCC)c3=O)Oc3ccc4ccccc4c32)c1=O,-67.9% (active)
9,CC(C)(Sc1cc(C(C)(C)C)c(OC(=O)CCCC(=O)O)c(C(C)(C)C)c1)Sc1cc(C(C)(C)C)c(OC(=O)CCCC(=O)O)c(C(C)(C)C)c1,41.4%
10,CCCC/C(CC)=N\NS(=O)(=O)c1ccc([N+](=O)[O-])cc1,106%
11,O=S(=O)(Nc1ccc(F)cc1F)c1ccc(-c2cnc(C3CC3)o2)cc1,23.7%
12,COC(=O)c1c(C)c2n(c1C)C(=O)C(c1ccccc1)=C2,93%
13,N#CC1=C(N)Oc2c(ccc3ccccc23)C1c1ccccc1 (stereo not given),28.2%
14,c1ccc(Cn2cc3c(c2)-c2oncc2CC3)cc1,23.9%
15,COc1cc(C2c3cc(OC(C)=O)c(OC)cc3CC3C(=O)OCC32)ccc1OC(C)=O (stereo not given),101%
16,CCCC/C=C/[C@@H]1C[C@H]1CCO,102%
17,COC12C=C/C(=C(/C(=O)OCc3ccncc3)C(=O)CCCCCCCCC3(OC)C=C/C(=C(/C(=O)OCc4ccncc4)C(=O)CCCCCCCC1)O3)O2,9.25% (active)
18,O=C1c2ccccc2-c2c1c1c(=O)[nH]c3ccccc3c1n2Cc1ccccc1,79.8%
19,CC1CCN(S(=O)(=O)c2ccc(S(=O)(=O)N3CCCC(c4nc5c(nnn5Cc5cccc(Cl)c5)c(=O)[nH]4)C3)cc2)CC1 (stereo not given),33.4%
20,CC1=NC2=Nn3c(c4cnn(-c5ccccc5)c4n/c3=N\N)NN2C(c2ccccc2)=C1,86.8%
